# Test results reported in the supplement of paper PMC4466236.
# The full ranking holds about 33,000 sequences; the median of “E-score (dimensionless, -0.5 to 0.5)” is about -0.058, and the highest 2% start at about 0.35. The sample holds the highest values, similar sequences and a random draw of the others, so the mix is not that of the screen.
# Test system: MvaT
# Assay: PBM 8-mer E-score (mean of HK and ME arrays) (E-score (dimensionless, -0.5 to 0.5)); higher = stronger relative binding preference
# Procedure: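 Protein binding microarray: GST-tagged full-length MvaT (P. aeruginosa PAO1) bound to two universal double-stranded 60-mer arrays (ME and HK), each with a constant 25-mer primer and a variable 35-mer region covering all 8-mers. The 8-mer E-score (rank-based, range -0.5 to 0.5, >0.45 = specific binding) is the mean of the two arrays.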
row,Sequence,PBM 8-mer E-score
1,CTAACTTC,0.168
2,ATGTATTG,0.244
3,GAGTTAAC,0.254
4,GCTTATAC,0.166
5,ATTTACTC,0.0973
6,AAAAAGAG,0.0446
7,GGACCCCA,-0.231
8,AGTCTTAC,0.0995
9,TAATTTGA,0.201
10,CTGCATGC,-0.0882
11,ATGACTCA,-0.062
12,AATATGAC,0.183
13,CATGATGC,-0.011
14,ACTATAAT,0.436
15,CTGGGATA,-0.0515
16,ACCTAACA,-0.00971
17,GGTTATTA,0.285
18,ATATTACC,0.293
19,AAATTTAT,0.384
20,GCCAGAAC,-0.0482
21,TGATATAA,0.353
22,ATTTATCC,0.286
23,CATTAATC,0.341
24,ATATATAG,0.468
25,GAAATAAA,0.405

row,Sequence,PBM 8-mer E-score
1,AGTGATCG,-0.118
2,TAGGAGGA,-0.23
3,ACACGTGT,-0.0859
4,GACTATTA,0.305
5,CCTGCTCG,-0.298
6,CTATAGAG,-0.125
7,ACAAAATA,0.39
8,CAATACAA,0.199
9,ACATAAAG,0.101
10,CTTATATA,0.452
11,AATTATGA,0.317
12,AATATCTC,0.253
13,AAAGAGTC,0.0357
14,CATTAAAA,0.201
15,TGTAATAA,0.399
16,CGATATAG,0.196
17,CAATTACA,0.288
18,CTGATGCC,-0.231
19,TAGCATCA,0.0156
20,CGTTATTA,0.364
21,CCCTGGAA,-0.276
22,ATTATAAC,0.415
23,ACCTAAGA,-0.0551
24,GCCGACTA,-0.209
25,GAGATTAA,0.232

row,Sequence,PBM 8-mer E-score
1,AACTTTTA,0.34
2,CATACATA,0.277
3,ATTTAACG,0.255
4,TGTATTAA,0.39
5,CTAATCAG,-0.0597
6,TCCTAACA,0.0526
7,CTTATTTA,0.391
8,AGGCAGAA,-0.226
9,ACGATATA,0.328
10,AGTTAACC,0.142
11,CTAATTAC,0.322
12,GTACATAA,0.297
13,CTAAATAG,0.102
14,AGCAGGAA,-0.195
15,ATGACACG,-0.12
16,CATAAGGG,-0.214
17,AATTACTA,0.323
18,ATTAATCG,0.336
19,CCCGCGTA,-0.177
20,ATATCGAG,0.208
21,GAATAACA,0.2
22,CATAGTTA,0.178
23,ACAATACT,0.223
24,AACAATCT,0.0729
25,AAATAGTC,0.235

row,Sequence,PBM 8-mer E-score
1,AATACTAA,0.356
2,TAAACTGA,0.205
3,AAGGACGT,-0.149
4,TAATTACA,0.384
5,CATTTATC,0.241
6,TCTTATCA,0.177
7,CCGCGCCC,-0.155
8,AAATTTCA,0.241
9,AATTTAAA,0.443
10,CACATTAG,0.162
11,CCAATTCA,-0.0716
12,CAGGACAC,-0.248
13,CACTGCTC,-0.18
14,ATATAAAT,0.45
15,CCAGTTAC,0.14
16,ACTAAATA,0.31
17,GTTTTTTA,0.248
18,CTATACTC,-0.0354
19,AATACTAC,0.271
20,TAGTCGGA,-0.0242
21,AAGTGACT,0.00519
22,AATAGTAG,0.294
23,AATGGTTC,-0.0396
24,CATATAAC,0.415
25,AGATTATC,0.255

row,Sequence,PBM 8-mer E-score
1,CTAATTAA,0.413
2,CATTAAAG,0.272
3,AACATAGT,0.25
4,TCCTCAGA,-0.142
5,AATGTAAT,0.365
6,AATTAACC,0.262
7,CTAATAGC,0.0517
8,AAAAATTT,0.298
9,ACTTATTA,0.416
10,AAAACAAT,0.349
11,AATTATAA,0.468
12,GAGCCATA,-0.0175
13,GAAAATAA,0.349
14,ATGAAACA,0.181
15,AATTTATA,0.46
16,AAATAAAG,0.405
17,ATTGGAGC,-0.00417
18,AACTAAAT,0.351
19,AAAAAATA,0.331
20,GTGTGGTA,0.118
21,CGGGTTCC,-0.15
22,ACAATCAA,0.21
23,CATAATAA,0.334
24,ACTAGTAA,0.24
25,CTTTTAAA,0.361

row,Sequence,PBM 8-mer E-score
1,AACAAGAT,0.164
2,AGTTCGAT,0.171
3,AAATTAAT,0.426
4,AAACATAG,0.216
5,ATTATTAA,0.446
6,CAAATATG,0.264
7,ACGCAGTG,-0.257
8,ACAGTTAA,0.299
9,GATAGTAA,0.284
10,CGTCTCAA,-0.0154
11,AAGAGAAT,0.126
12,CTATTGTC,0.12
13,TATAATAA,0.477
14,TGCATCCA,-0.0802
15,GCATTAAA,0.256
16,ACATATTA,0.44
17,TAAAAATA,0.3
18,ATATTAGC,0.352
19,GTGGCCAA,-0.191
20,AAAACTGT,0.0621
21,AGGTTCCG,-0.212
22,ACATATTG,0.281
23,CAAAGATC,-0.0152
24,AGTATAAA,0.381
25,CAGGCCGG,-0.188

row,Sequence,PBM 8-mer E-score
1,AATATTGC,0.307
2,AAATTACT,0.308
3,CTATTTGA,0.229
4,GAGCAGGC,-0.379
5,TGATCTAA,0.0137
6,ACGACTAG,-0.185
7,CAACGGCG,-0.221
8,ACAAATGC,0.0069
9,ACTACGAG,0.0492
10,AACATTAT,0.34
11,TGAGTTAA,0.272
12,TGGTGCAA,0.0798
13,CTTAAAAG,0.166
14,AGTTTTAC,0.221
15,ACTTATGA,0.248
16,GATATAAC,0.372
17,CATTACAA,0.166
18,CTATATAA,0.421
19,CCTCATAA,-0.0267
20,ATATAGAG,0.351
21,TAATAGAA,0.254
22,ATCTGCAT,0.0581
23,CGAATAAG,0.122
24,CTTATTGA,0.22
